M18AAP inhibitor: PfM18AAP enzyme inhibition; 290,000 tested, 1.2% active; inhibition, % at 7.35 µM; AID 1822; recombinant PfM18AAP, H-Glu-NHMec fluorogenic cleavage;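 active = inhibition above the campaign mean inhibition over all tested compounds plus 3 SD, cut at about 28% in these data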
APOBEC3A inh: inhibitors of human APOBEC3A DNA deaminase. P31941. recombinant A3A, FAM/TAMRA ssDNA deamination fluorescence. inhibition, % at 20 µM. 330,000 tested, 0.41% active;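 active = at least 40% inhibition at 20 µM here, with at most 30% in a related deaminase screen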
Target sequence (P31941 whole entry, looked up): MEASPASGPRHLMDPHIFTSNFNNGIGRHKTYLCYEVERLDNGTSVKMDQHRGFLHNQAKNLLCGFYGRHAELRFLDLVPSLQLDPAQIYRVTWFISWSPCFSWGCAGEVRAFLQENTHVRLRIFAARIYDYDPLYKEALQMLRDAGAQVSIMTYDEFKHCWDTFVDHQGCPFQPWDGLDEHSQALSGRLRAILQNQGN
CendR NRP1 mod: NRP-1/CendR interaction modulation; O14786; FAM-RPARPAR peptide binding to NRP-1, fluorescence polarization; inhibition, % at 25 µM; 360,000 tested, 0.85% active; AID 602438;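 active = inhibition or corrected inhibition above about 18%, plus a signal ratio from 0.5 to 1.5, limit read from the data, passing the limit was not always enough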
A3G deaminase: blocks human APOBEC3G single-stranded DNA deamination; recombinant A3G, ssDNA deamination FAM/TAMRA fluorescence; inhibition, % at 20 µM; 330,000 tested, 0.28% active;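 active = inhibition of at least 40% at 20 µM, with no more than 30% in the related APOBEC3A deaminase screen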
Target sequence (Q9HC16 whole entry, looked up): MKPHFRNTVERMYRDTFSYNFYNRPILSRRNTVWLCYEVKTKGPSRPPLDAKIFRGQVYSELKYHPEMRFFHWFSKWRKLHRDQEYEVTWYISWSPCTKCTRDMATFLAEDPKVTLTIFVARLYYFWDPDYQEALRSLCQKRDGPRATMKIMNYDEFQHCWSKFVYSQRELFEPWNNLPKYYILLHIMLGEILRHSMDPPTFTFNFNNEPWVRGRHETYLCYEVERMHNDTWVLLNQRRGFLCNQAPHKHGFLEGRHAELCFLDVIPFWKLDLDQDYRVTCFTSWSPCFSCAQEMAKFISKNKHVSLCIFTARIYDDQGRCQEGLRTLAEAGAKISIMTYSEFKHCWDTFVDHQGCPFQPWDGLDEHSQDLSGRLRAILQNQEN
ALR inh: blocks human ALR sulfhydryl oxidase activity. 290,000 tested, 3.8% active. purified ALR, DTT oxidation, H2O2 HRP-luminol luminescence. inhibition, % (no concentration beside the values). P55789;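 active = mean replicate inhibition above about 79%, with every replicate also reaching it, limit read from the data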
CR mimetic SO: lowers age-related superoxide in aged yeast cells; superoxide response (% of plate mean), % at 10 µM; S. cerevisiae aged cells, superoxide DHE fluorescence; stronger effect = lower value; 330,000 tested, 0.18% active;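 active = superoxide response under a set limit, about three screen SD below normal, cut at about 65% in these data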;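 also: yeast aged for seven days with compound at 30 °C before DHE staining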
Hits are given with their value. The list is not random: actives were taken first. Their share in the collection is about 5.2%.

What do the screens show for `O=C(NCc1ccccc1)C(c1ccccc1F)N(CC1CCCO1)C(=O)c1ccccn1` (stereo not given)?
M18AAP inhibitor: inactive; APOBEC3A inh: inactive; CendR NRP1 mod: inactive; A3G deaminase: inactive; ALR inh: inactive; CR mimetic SO: inactive

What do the screens show for `Cc1ccccc1-n1c(SCc2cc(=O)n3ccccc3n2)nc2[nH]ncc2c1=O`?
M18AAP inhibitor: inactive; APOBEC3A inh: inactive; CendR NRP1 mod: inactive; A3G deaminase: inactive; ALR inh: inactive; CR mimetic SO: inactive

How did C=CCN1C(=O)CN=C1NCc1ccccc1 do in these assays?
M18AAP inhibitor: inactive; APOBEC3A inh: inactive; CendR NRP1 mod: inactive; A3G deaminase: inactive; CR mimetic SO: inactive

What do the screens show for `COCC(C)NC(=O)c1cc(-c2ccc(O)cc2)on1` (stereo not given)?
M18AAP inhibitor: inactive; APOBEC3A inh: inactive; CendR NRP1 mod: inactive; A3G deaminase: inactive; ALR inh: 99; CR mimetic SO: inactive

What do the screens show for `O=C(COC(=O)c1ccc(Cl)nc1)NCCC1=CCCCC1`?
M18AAP inhibitor: inactive; APOBEC3A inh: inactive; CendR NRP1 mod: inactive; A3G deaminase: inactive; ALR inh: 88; CR mimetic SO: inactive

How did O=C(Cc1ccc(Cl)cc1)c1c[nH]c(C(=O)NCCCn2ccnc2)c1 do in these assays?
M18AAP inhibitor: inactive; APOBEC3A inh: inactive; CendR NRP1 mod: inactive; A3G deaminase: inactive; ALR inh: inactive; CR mimetic SO: inactive

How did Cc1csc(NC(=O)Cc2coc3cc(C)c(C(C)C)cc23)n1 do in these assays?
M18AAP inhibitor: inactive; APOBEC3A inh: inactive; CendR NRP1 mod: inactive; A3G deaminase: inactive; ALR inh: 89; CR mimetic SO: inactive

How did CCOC(=O)c1c(C)[n+](-c2ccc(C)cc2)c(CC)c2cc(OC)c(OC)cc12 do in these assays?
M18AAP inhibitor: inactive; APOBEC3A inh: inactive; CendR NRP1 mod: inactive; A3G deaminase: inactive; ALR inh: inactive; CR mimetic SO: inactive

What do the screens show for `O=C(CCN1c2ccccc2Sc2ccccc21)OCC(=O)N1CCN(C(=O)c2ccco2)CC1`?
M18AAP inhibitor: inactive; APOBEC3A inh: inactive; CendR NRP1 mod: inactive; A3G deaminase: inactive; ALR inh: 91; CR mimetic SO: inactive

How did C/C=C/C=C\C(=O)Nc1cccc(C2=NOC3(C2)C[C@H](C(N)=O)N(C(=O)CC#N)C3)c1 (stereo not given in full) do in these assays?
APOBEC3A inh: inactive; CendR NRP1 mod: inactive; A3G deaminase: inactive; ALR inh: inactive; CR mimetic SO: inactive

How did Oc1ccc(/C=N/Nc2ccc(C(F)(F)F)cn2)c(O)c1 do in these assays?
M18AAP inhibitor: inactive; APOBEC3A inh: inactive; CendR NRP1 mod: inactive; A3G deaminase: inactive; ALR inh: inactive; CR mimetic SO: inactive

Results for CCC(C)(C)C1CCC(=NNc2nc3ccccc3[nH]2)CC1 (stereo not given) ?
M18AAP inhibitor: inactive; APOBEC3A inh: inactive; CendR NRP1 mod: inactive; A3G deaminase: inactive; ALR inh: inactive; CR mimetic SO: inactive

How did O=c1c2ccccc2[nH]c(=S)n1CCCN1CCOCC1 do in these assays?
M18AAP inhibitor: inactive; APOBEC3A inh: inactive; CendR NRP1 mod: inactive; A3G deaminase: inactive; ALR inh: 87; CR mimetic SO: inactive

What do the screens show for `Cc1cccc(NC2=C(Cl)C(=O)OC2OC(C)C)c1` (stereo not given)?
M18AAP inhibitor: inactive; APOBEC3A inh: inactive; CendR NRP1 mod: inactive; A3G deaminase: inactive; ALR inh: inactive; CR mimetic SO: inactive

What do the screens show for `COc1ccc(C2=NOC(Cn3nc(C(=O)NCc4ccc(C)cc4)cc3-c3ccccc3)C2)cc1` (stereo not given)?
APOBEC3A inh: inactive; CendR NRP1 mod: inactive; A3G deaminase: inactive; ALR inh: inactive

Results for C=CC1(C)CN(Cc2ccco2)S(=O)(=O)c2c(F)cccc2O1 (stereo not given) ?
CendR NRP1 mod: inactive

How did Cc1cccc(Nc2ncnc3nc[nH]c23)c1 do in these assays?
M18AAP inhibitor: inactive; APOBEC3A inh: inactive; CendR NRP1 mod: inactive; A3G deaminase: inactive; ALR inh: 94.7; CR mimetic SO: inactive

Results for COC(=O)c1ccc(NC(=O)CN2C(=O)CSC2=O)cc1 ?
M18AAP inhibitor: inactive; APOBEC3A inh: inactive; CendR NRP1 mod: inactive; A3G deaminase: inactive; CR mimetic SO: inactive

How did CN(CC1COc2ccccc2O1)C(=O)c1ccc(N(C)C)cc1 (stereo not given) do in these assays?
M18AAP inhibitor: inactive; APOBEC3A inh: inactive; CendR NRP1 mod: inactive; A3G deaminase: inactive; ALR inh: 89; CR mimetic SO: inactive

What do the screens show for `CCCNC(=S)Nc1ccccc1`?
M18AAP inhibitor: inactive; APOBEC3A inh: inactive; CendR NRP1 mod: inactive; A3G deaminase: inactive; ALR inh: 90; CR mimetic SO: inactive

Results for Cc1ccc(S(=O)(=O)Nc2ccccc2C(N)=O)cc1 ?
M18AAP inhibitor: inactive; APOBEC3A inh: inactive; CendR NRP1 mod: inactive; A3G deaminase: inactive; ALR inh: inactive; CR mimetic SO: inactive

Results for Cc1ccc(CNC(=O)C2CCCN2C(=O)Nc2ccccc2)cc1 (stereo not given) ?
M18AAP inhibitor: inactive; APOBEC3A inh: inactive; CendR NRP1 mod: inactive; A3G deaminase: inactive; ALR inh: inactive; CR mimetic SO: inactive

What do the screens show for `CCOCCn1c(N2CCN(c3ccc(OC)cc3)CC2)nc2c1c(=O)n(C)c(=O)n2C`?
M18AAP inhibitor: inactive; APOBEC3A inh: inactive; CendR NRP1 mod: inactive; A3G deaminase: inactive; ALR inh: 91; CR mimetic SO: inactive

What do the screens show for `O=C(CSc1ccc(-c2ccc(F)cc2)nn1)NC1CCCCC1`?
M18AAP inhibitor: inactive; APOBEC3A inh: inactive; CendR NRP1 mod: 19; A3G deaminase: inactive; ALR inh: inactive; CR mimetic SO: inactive

How did COc1ccccc1C1(CCN=Cc2ccc(N(C)C)cc2)CCOC(C)(C)C1 (stereo not given) do in these assays?
M18AAP inhibitor: inactive; APOBEC3A inh: inactive; CendR NRP1 mod: inactive; A3G deaminase: inactive; ALR inh: inactive; CR mimetic SO: inactive

Results for C=CCc1cccc(CNc2nc3ccccc3n2CCC)c1O ?
M18AAP inhibitor: inactive; APOBEC3A inh: inactive; CendR NRP1 mod: inactive; A3G deaminase: inactive; ALR inh: inactive; CR mimetic SO: inactive

Results for COC(=O)N/N=C(\C)c1cccs1 ?
M18AAP inhibitor: inactive; APOBEC3A inh: inactive; CendR NRP1 mod: inactive; A3G deaminase: inactive; ALR inh: inactive; CR mimetic SO: inactive

What do the screens show for `O=C1c2ccccc2C(=O)N1CSc1nnc(Nc2ccccc2F)s1`?
M18AAP inhibitor: inactive; APOBEC3A inh: inactive; CendR NRP1 mod: inactive; A3G deaminase: inactive; ALR inh: inactive; CR mimetic SO: 61.0

Results for COc1cc2c(CCNC(C)=O)c[nH]c2cc1O ?
APOBEC3A inh: inactive; CendR NRP1 mod: inactive; A3G deaminase: inactive; ALR inh: 80; CR mimetic SO: inactive

Results for COc1cc2c(cc1O)CC[C@@H]1[C@@H]2CC[C@]2(C)[C@@H](O)CC[C@@H]12 ?
M18AAP inhibitor: inactive; APOBEC3A inh: inactive; CendR NRP1 mod: inactive; A3G deaminase: inactive; ALR inh: 99; CR mimetic SO: inactive

Results for O=c1c(C(c2ccc(Cl)cc2)c2c(O)nc3n(c2=O)CCCS3)c(O)nc2n1CCCS2 ?
M18AAP inhibitor: inactive; APOBEC3A inh: inactive; CendR NRP1 mod: inactive; A3G deaminase: inactive; ALR inh: inactive; CR mimetic SO: inactive

What do the screens show for `O=C(Nc1nnc(-c2ccco2)o1)c1cccc(Cl)c1`?
M18AAP inhibitor: inactive; APOBEC3A inh: inactive; CendR NRP1 mod: inactive; A3G deaminase: inactive; ALR inh: 96.3; CR mimetic SO: inactive

From PubChem
